Assay [1] addresses Nuclear receptor subfamily 1 group I member 3 (Homo sapiens) (UniProt Q14994). Briefly: Primary qHTS for antagonist of constitutive androstane receptor (CAR) against the NCATS DSHEA and TCM libraries (AID 1794836).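 Further: HepG2 cells stably expressing hCAR with CYP2B6 luciferase reporter stimulated by CITCO.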 Summed up: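 HepG2-CYP2B6-hCAR cells, attached 5 h, given compounds plus CITCO agonist […], incubated 24 h at 37 C. Luciferase luminescence read, multiplexed with CellTiter-Fluor viability (Ex/Em 405/540 nm).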

A short description of assay [2]: KB-8-5-11 P-gp reporter qHTS against the NCATS DSHEA and TCM libraries (AID 1919977). Further: 0% is about no effect. The gist of the method:
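CellTiter-Glo luminescence measured viability after ~72 h exposure (37C, 5% CO2) of KB-8-5-11 cervical adenocarcinoma cells overexpressing P-gp. Colchicine was omitted during assay. Substances were tested as titrations.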

Assay [3] concerns the target Peroxisome proliferator-activated receptor delta (Homo sapiens) (UniProt Q03181). Nature of the assay: qHTS assay for small molecule agonists of peroxisome proliferator-activated receptor delta signaling (AID 588534; calls by dose curve;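 further: 0% = DMSO basal wells and 100% = positive control agonist at 10 µM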). The gist of the method: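 EC50 and efficacy values derive from Hill fits of a concentration series in a beta-lactamase reporter cell assay. Exposure is 18 hrs at 37 C, with CCF4 fluorescence as the readout.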
In general terms: Quantitative high-throughput screening tests each substance at several concentrations.

For assay [4], the target named is Voltage-gated inwardly rectifying potassium channel KCNH2 (Homo sapiens) (UniProt Q12809). Nature of the assay: qHTS Assay for Small Molecule Inhibitors of the Human hERG Channel Activity (AID 588834).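 Further: lower thallium flux fluorescence means stronger hERG block; nearly all actives have a fitted effect of over 50% in size.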 Further: potency means the concentration at half of the fitted maximal effect. Summed up:
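hERG block measured as reduced thallium-dye (FluxOR) fluorescence after stimulation buffer addition, read over 2 min. Cells were hERG-BacMam-transduced U2OS exposed to compound ~10 min […]; concentration-response fitted with Hill equation for AC50.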

Assay [5] can be described thus: Cell Viability - BJ (AID 421; calls by dose curve;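 further: potency means the concentration at half of the fitted maximal effect; cells exposed to compound for 40 hours at 37 °C before readout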). To be noted: BJ fibroblast viability, qHTS. The gist of the method: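 Normal human BJ foreskin fibroblasts, 1500/well in complete medium, treated 40 hr at 37 °C. Cellular ATP by CellTiter-Glo luminescence; normalized to DMSO and 100 uM tamoxifen, AC50 from Hill fit.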
The nature of assay [6]: Cell Viability - HepG2 (AID 433; calls by dose curve;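 further: potency means the concentration at half of the fitted maximal effect; cells exposed to compound for 40 hours; potency for ATP loss meaning cytotoxicity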). The note with it: qHTS. The gist of the method:
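Cytotoxicity read as ATP loss (CellTiter-Glo luminescence) after 40 hr compound exposure of HepG2, 1500 cells/well, 37 °C. AC50 by Hill equation; 0% set by DMSO, 100% inhibition by 100 uM tamoxifen.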

A short description of assay [7]: Cell Viability - MRC5 (AID 434; calls by dose curve;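 further: potency means the concentration at half of the fitted maximal effect; cells exposed to compound for 40 hours at 37 °C; potency reflects cytotoxicity seen as loss of intracellular ATP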). To be noted: MRC5 lung fibroblast viability, qHTS. Summed up:
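ATP luminescence read-out (CellTiter-Glo, 20 min RT) after 40 hr, 37 °C compound exposure of 1500 MRC5 cells/well. Data normalized to DMSO (basal) and 100 uM tamoxifen (100% inhibition); AC50 from standard Hill equation.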

Assay [8] concerns the target Mitogen-activated protein kinase 10 (Mus musculus) (UniProt Q61831). Briefly: JNK3 AlphaScreen Assay (AID 530; active means well fitted curve in either direction with a large enough effect, not every such curve was filed as active;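 further: kinase came from lysate of stimulated human HepG2 cells; signal reports phosphorylation of biotinylated GST-cJun 1-79 at Ser73 with 10 µM ATP; on the % scale 0 is the no-effect control and ±100 the full control effect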). Summed up: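 HepG2 lysate (IL-1b/TNFa pre-activated) + biotin-GST-cJun 1-79 + anti-pSer73 cJun; cpd titration, 15 min RT; ATP 10 uM start; Tris pH 7.6, MgCl2, DTT, vanadate; beads in EDTA buffer; AlphaScreen.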
In general terms: In Alpha technology, singlet oxygen from a donor bead excites a nearby acceptor bead.

Assay [9] can be described thus: Cell Viability - N2a (AID 540).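 Further: cells exposed to compound for 40 h at 37 °C; plate controls were DMSO alone for no effect and tamoxifen control for full effect; nearly all actives have a fitted effect of over 45% in size.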 To be noted: N2a mouse neuroblastoma cell viability; at 92.2 µM (top of the series). Summed up: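 In this qHTS cytotoxicity screen, ATP-dependent luciferase luminescence reports viable N2a cells after a 40 hr compound exposure in complete culture medium. Potencies are AC50 values from standard Hill equation fits.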
Assay [10] can be described thus: Cell Viability - HUV-EC-C (AID 542).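 Further: cells exposed to compound for 40 hours; on the % scale 0 is the no-effect control and ±100 the full control effect; nearly all actives have a fitted effect of over 35% in size.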 Summed up:
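Concentration-dependent ATP loss in HUV-EC-C cells is the measure. Exposure lasts 40 hr at 37 °C; luminescence follows CellTiter-Glo addition, and Hill fits give AC50.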

A short description of assay [11]: Cell Viability - SH-SY5Y (AID 544).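 Further: cells exposed to compound for 40 hours; 0% = DMSO alone and -100% = 100 µM tamoxifen; nearly all actives have a fitted effect of over 55% in size.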 To be noted: SH-SY5Y neuroblastoma cell viability; viability change, negative = cytotoxic: at 92.2 µM (top of the series). The gist of the method: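 Quantitative HTS in SH-SY5Y neuroblastoma cells, 40 hr treatment at 37 °C, ATP content by luciferase luminescence; AC50 from Hill fits.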
Assay [12] is described as follows: Cell Viability - Renal Proximal Tubule (AID 545).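 Further: cells exposed to compound for 40 hours; 0% = DMSO only and -100% = 100 µM tamoxifen; nearly all actives have a fitted effect of over 40% in size.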 The note with it: renal proximal tubule cells viability; at 91.7 µM (top of the series), primary cells of rat origin unless noted. Summed up: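 Viability taken as intracellular ATP (CellTiter-Glo luminescence) after 40 hr, 37 °C compound treatment of primary proximal tubule cells from rat kidney, 1000 cells/well; Hill-equation fits of qHTS concentration-response data gave AC50.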

The nature of assay [13]: qHTS Assay for Identification of Small Molecule Inducers of Hypoxia Response (AID 2120; active means well fitted curve in the direction sought with a large enough effect in the signal ratio, with a control signal flat, not every such curve was filed as active; the % refers to the signal ratio; further: 0% is about no effect). Summed up:
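HRE-bla ME-180, 2500 cells/well, 0.5% dialyzed FBS medium; cpd titration, 17 h 37 degrees C; CCF4 2.5 h RT; Ex 405, Em 460/530 ratio -> %Activity, AC50.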

Assay [14] is described as follows: HepG2 viability counterscreen (readout 2: ATP content) against the NCATS DSHEA and TCM libraries (AID 1794840).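 Further: HepG2 cells exposed to substances for about 24 h; 0% is about no effect.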 Summed up: (§1)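 Readout 1: cellular protease activity, GF-AFC substrate (25 uM final, 30 min, fluorescence 380/510 nm). Readout 2: ATP content by CellTiter-Glo luminescence after 30 min at RT. Both follow ~24 h exposure of HepG2 cells (1,000/well) to substances.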
A general note: A counterscreen serves to expose hits that act by an unwanted route or on another target.

Assay [15] in a line: HepG2 viability counterscreen (readout 1: protease activity) against the NCATS DSHEA and TCM libraries (AID 1794841).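 Further: cells exposed to compounds for about 24 h before the protease read; 0% is about no effect.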 The gist of the method:
as §1

The nature of assay [16]: KB-3-1 P-gp reporter qHTS against the NCATS DSHEA and TCM libraries (AID 1919975). Further: 0% is about no effect. Summed up:
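Cell viability by CellTiter-Glo luminescence following ~72 h compound exposure (concentration-response). Uses parental, non-P-gp-overexpressing KB-3-1 line, 500 cells/well in DMEM/10% FBS, attached ~4 h before dosing.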

Assay [17] can be described thus: qHTS Counterscreen for compound interference against the NCATS DSHEA and TCM libraries (AID 1919978).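 Further: compounds preincubated with 1 µM D-luciferin or buffer before detection reagent; % of control where 0% means no effect.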 The note with it: firefly luciferase detection reagent interference, luminescence. Summed up:
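With 1 uM D-luciferin or phosphate buffer only, compounds at final 19.5 nM–39.8 uM were incubated for 15 min at room temperature. Luciferase detection reagent was then added, and luminescence was measured after a further 30 min at room temperature.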

The nature of assay [18]: Dual reporter qHTS for agonist of Pregnane X Receptor (hPXR) against the NCATS DSHEA and TCM libraries: Fluorescence readout (AID 1920058). Further: 0% is about no effect. The gist of the method:
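In this qHTS counter-read, reporter-bearing HepG2 cells in charcoal-stripped serum received substances for approximately 24 h before viability was assessed fluorometrically with CellTiter-Fluor.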

The target of assay [19] is Nuclear receptor subfamily 1 group I member 2 (Homo sapiens) (UniProt O75469). Nature of the assay: Dual reporter qHTS for antagonist of Pregnane X Receptor (hPXR) against the NCATS DSHEA and TCM libraries: Luminescence Readout (AID 1920060).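 Further: HepG2 cells carrying hPXR luciferase reporter stimulated with rifampicin at 2 µM; 0% is about no effect.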 Summed up: (§2)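 hPXR-Luc HepG2 cells exposed 24 h at 37 C to compounds with 2 uM rifampicin in antagonist mode; luciferase luminescence measured by ONE-Glo, with CellTiter-Fluor viability read beforehand.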
Sequence of Nuclear receptor subfamily 1 group I member 2 (Homo sapiens) (O75469 whole entry, looked up): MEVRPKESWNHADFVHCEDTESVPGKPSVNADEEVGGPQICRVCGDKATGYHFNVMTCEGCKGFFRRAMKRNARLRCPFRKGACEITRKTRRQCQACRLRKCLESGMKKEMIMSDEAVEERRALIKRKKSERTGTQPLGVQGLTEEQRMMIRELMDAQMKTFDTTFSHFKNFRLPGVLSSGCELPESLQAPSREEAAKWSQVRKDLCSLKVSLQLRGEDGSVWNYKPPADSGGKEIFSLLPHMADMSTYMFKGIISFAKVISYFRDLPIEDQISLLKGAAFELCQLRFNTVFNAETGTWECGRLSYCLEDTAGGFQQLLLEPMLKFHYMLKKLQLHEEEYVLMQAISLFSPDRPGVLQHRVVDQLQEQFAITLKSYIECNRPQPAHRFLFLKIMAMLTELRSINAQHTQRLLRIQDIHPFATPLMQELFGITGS

A short description of assay [20]: Dual reporter qHTS for antagonist of Pregnane X Receptor (hPXR) against the NCATS DSHEA and TCM libraries: Fluorescence Readout (AID 1920061). Further: 0% is about no effect. The gist of the method: as §2

Each structure is given as a SMILES string. A number with no mark means an inactive call. Records with an inconclusive call do not appear. Activity calls are given as the source filed them. Unless noted, the call rests on the fitted dose curve; in most records, active means well fitted curve in the direction sought with a large enough effect; inconclusive means small, poorly fitted or top-dose-only effect, or another doubt; inactive means no such curve, though single readings can be large; an effect the other way counts as inactive or inconclusive.

Sequence of Nuclear receptor subfamily 1 group I member 3 (Homo sapiens) (Q14994 whole entry, looked up): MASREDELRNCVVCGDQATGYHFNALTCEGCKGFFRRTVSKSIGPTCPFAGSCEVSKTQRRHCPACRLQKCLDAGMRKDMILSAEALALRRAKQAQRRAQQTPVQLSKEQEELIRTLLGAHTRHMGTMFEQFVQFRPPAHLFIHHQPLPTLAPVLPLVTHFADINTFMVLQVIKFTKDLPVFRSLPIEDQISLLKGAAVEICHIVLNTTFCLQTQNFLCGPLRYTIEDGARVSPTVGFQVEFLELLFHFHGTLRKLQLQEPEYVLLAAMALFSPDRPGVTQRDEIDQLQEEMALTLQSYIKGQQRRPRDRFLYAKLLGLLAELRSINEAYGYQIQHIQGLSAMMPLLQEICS
Sequence of Peroxisome proliferator-activated receptor delta (Homo sapiens) (Q03181 whole entry, looked up): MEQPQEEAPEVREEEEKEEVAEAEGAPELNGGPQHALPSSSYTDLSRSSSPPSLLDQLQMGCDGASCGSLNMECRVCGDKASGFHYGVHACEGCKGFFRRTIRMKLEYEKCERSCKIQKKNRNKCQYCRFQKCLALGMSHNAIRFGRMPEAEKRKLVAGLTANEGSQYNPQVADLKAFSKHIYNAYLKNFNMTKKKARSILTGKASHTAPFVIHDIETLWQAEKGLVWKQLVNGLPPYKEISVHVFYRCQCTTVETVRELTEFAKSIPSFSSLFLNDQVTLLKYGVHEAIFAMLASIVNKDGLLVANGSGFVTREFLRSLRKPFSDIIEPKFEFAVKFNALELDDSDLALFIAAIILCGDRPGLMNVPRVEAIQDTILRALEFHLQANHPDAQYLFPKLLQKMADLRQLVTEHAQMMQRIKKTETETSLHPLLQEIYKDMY
Sequence of Voltage-gated inwardly rectifying potassium channel KCNH2 (Homo sapiens) (Q12809 whole entry, looked up): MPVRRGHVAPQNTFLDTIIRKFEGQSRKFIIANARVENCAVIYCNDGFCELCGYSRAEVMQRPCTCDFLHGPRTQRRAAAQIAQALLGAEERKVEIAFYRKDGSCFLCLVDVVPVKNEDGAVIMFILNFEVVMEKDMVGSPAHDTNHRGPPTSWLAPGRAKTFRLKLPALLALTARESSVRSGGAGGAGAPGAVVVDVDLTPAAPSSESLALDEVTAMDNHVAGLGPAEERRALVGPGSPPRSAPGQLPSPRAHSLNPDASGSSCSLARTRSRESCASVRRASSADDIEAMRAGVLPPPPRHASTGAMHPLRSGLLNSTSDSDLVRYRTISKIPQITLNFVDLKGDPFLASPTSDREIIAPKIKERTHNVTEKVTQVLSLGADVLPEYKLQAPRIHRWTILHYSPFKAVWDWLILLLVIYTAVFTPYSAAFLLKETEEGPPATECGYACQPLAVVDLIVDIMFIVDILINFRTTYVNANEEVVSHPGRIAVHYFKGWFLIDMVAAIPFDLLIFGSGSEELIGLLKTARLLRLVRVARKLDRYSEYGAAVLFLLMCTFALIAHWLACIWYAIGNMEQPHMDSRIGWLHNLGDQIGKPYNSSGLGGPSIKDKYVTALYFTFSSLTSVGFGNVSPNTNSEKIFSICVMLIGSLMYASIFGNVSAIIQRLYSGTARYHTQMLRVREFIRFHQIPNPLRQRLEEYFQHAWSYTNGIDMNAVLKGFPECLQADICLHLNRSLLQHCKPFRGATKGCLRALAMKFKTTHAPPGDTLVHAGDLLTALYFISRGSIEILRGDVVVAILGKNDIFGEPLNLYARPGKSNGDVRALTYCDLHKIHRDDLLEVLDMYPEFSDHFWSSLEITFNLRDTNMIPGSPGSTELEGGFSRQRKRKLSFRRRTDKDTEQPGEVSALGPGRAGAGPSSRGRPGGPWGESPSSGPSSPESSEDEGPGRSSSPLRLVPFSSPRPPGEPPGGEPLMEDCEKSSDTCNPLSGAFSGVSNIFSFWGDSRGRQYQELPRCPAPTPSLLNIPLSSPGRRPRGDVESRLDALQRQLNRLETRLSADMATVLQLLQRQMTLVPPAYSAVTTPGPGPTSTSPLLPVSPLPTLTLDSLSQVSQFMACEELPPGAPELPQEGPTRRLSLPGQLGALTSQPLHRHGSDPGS

For `O=C(OC[C@H]1O[C@@H](OC(=O)c2cc(O)c(O)c(O)c2)[C@H](OC(=O)c2cc(O)c(O)c(O)c2)[C@@H](OC(=O)c2cc(O)c(O)c(O)c2)[C@@H]1O)c1cc(O)c(O)c(O)c1`, the Potency result in assay [1] and in [2] was “inactive” in each case.

Take `COc1ccc2ccc(=O)oc2c1`: the Potency result in assay [1] and in assay [2] was “inactive” in each case.

For the compound `O=c1c(O[C@@H]2O[C@H](CO)[C@H](O)[C@H](O)[C@H]2O)c(-c2ccc(O)c(O)c2)oc2cc(O)cc(O)c12`, the Potency result in [1] and in [2] was “inactive” in each case.

Take `C=C1CC[C@H](O)C/C1=C\C=C1/CCC[C@]2(C)[C@@H]([C@H](C)CC[C@H](C)C(C)C)CC[C@@H]12`: the Potency entry in assay [1] and in [2] was “inactive” throughout.

In the case of `CCCCCCC/C=C/C(=O)CCc1ccc(O)c(OC)c1`, the Potency entry in [1] and in assay [2] was “inactive” each time.

In the case of `OC[C@H]1O[C@@H](OC[C@H]2O[C@@H](OC/C=C/c3ccccc3)[C@H](O)[C@@H](O)[C@@H]2O)[C@@H](O)[C@@H]1O`, the Potency entry in assay [1] and in [2] was “inactive” each time.

`CCCCCCCC/C=C\CCCCCCCCCCCCCC(=O)O`: the Potency entry in assay [1] and in [2] was “inactive” throughout.

As to `C[S+](CC[C@H](N)C(=O)O)C[C@H]1O[C@@H](n2cnc3c(N)ncnc32)[C@H](O)[C@@H]1O` (stereo partly drawn), the Potency entry in assay [1] and in [2] was “inactive” in each case.

Consider `CCC(/C=C/[C@@H](C)[C@H]1CCC2C3CC=C4C[C@@H](O)CC[C@]4(C)C3CC[C@@]21C)C(C)C` (stereo partly drawn), for which the Potency entry in assay [1] and in assay [2] was “inactive” in each case.

On to `O=C(OCC1=C[C@@H](O)[C@@H]2C=CO[C@@H](O[C@@H]3O[C@H](CO)[C@@H](O)[C@H](O)[C@H]3O)[C@H]12)c1ccc(O)cc1`, for which the Potency entry in assay [1] and in [2] was “inactive” each time.

Consider `CC(C)=CCCC(C)(OC1OC(COC2OC(CO)C(O)C2O)C(O)C(O)C1O)C1CCC2(C)C1C(O)CC1C3(C)CCC(OC4OC(CO)C(O)C(O)C4OC4OC(CO)C(O)C(O)C4O)C(C)(C)C3CCC12C` (stereo not drawn), for which the Potency result in assay [1] and in assay [2] was “inactive” each time.

In the case of `Cc1ccc(C(C)C)cc1`, the Potency entry in assay [1] and in assay [2] was “inactive” each time.

For the compound `Oc1cccc(O)c1O`, the compound was classed as inactive in assay [3]. Further, the Potency result in [1] and in assay [2] was “inactive” each time.

For the compound `O=C(/C=C/c1ccc(O)c2c1[C@H](C(=O)O)[C@@H](c1ccc(O)c(O)c1)O2)O[C@H](Cc1ccc(O)c(O)c1)C(=O)O`, the Potency entry in assay [1] and in assay [2] was “inactive” throughout.

On to `O=C(O)CC(O)(C(=O)O)C(O)C(=O)O` (stereo not drawn), for which the Potency entry in [1] and in [2] was “inactive” in each case.

As for `CC/C=C\C/C=C\C/C=C\CCCCCCCC(=O)O`, the Potency result in [1] and in assay [2] was “inactive” each time.

Turning to `CCCCCCCCC[C@@H](O)CC(=O)CCc1ccc(O)c(OC)c1`, the Potency result in [1] and in [2] was “inactive” each time.

As for `CN1C[C@H](C(=O)N[C@]2(C)O[C@@]3(O)C4CCCN4C(=O)[C@H](Cc4ccccc4)N3C2=O)C[C@@H]2c3cccc4[nH]cc(c34)C[C@H]21` (stereo partly drawn), the Potency in assay [4] was 11.2 µM (active).

Regarding `S=C(S)N1CCCC1`, the Potency in [4] was 3.55 µM (active).

Consider `O=Cc1ccccc1O`, for which the Potency entry in assay [1] and in assay [2] was “inactive” in each case.

Regarding `O=C(/C=C/c1ccc(O)c(O)c1)O[C@H]1[C@H](O)C[C@](O)(C(=O)O)C[C@H]1OC(=O)/C=C/c1ccc(O)c(O)c1`, the Potency entry in assay [1] and in assay [2] was “inactive” in each case.

As for `COC1=CC(=O)O[C@@H](/C=C/c2ccc3c(c2)OCO3)C1`, the Potency in [5], in assay [6] and in assay [7] was above 92 µM throughout. The outcome in assay [8], in assay [13], in assay [3], in [14], in [15] and in [16] was inactive. For the same compound, the outcome in assay [18], in [19] and in assay [20] was inactive. In addition, the results for the activity change, negative = cytotoxicity in assay [9] and in assay [12] were -10.4% and -14.1%, respectively. Also, the Potency result in assay [10], in assay [11], in assay [4] and in assay [2] was “inactive” each time. In addition, the max response in assay [17] is 0.0511%.

Turning to `CCCCCCCCCCCCCC(=O)O`, in [2], the Potency result is “inactive”.

Regarding `Cc1ccc([N+](=O)[O-])cc1C`, the Potency in [5], in assay [6] and in [7] was above 92 µM each time. Moreover, the compound was classed as inactive in assay [8], in assay [13] and in assay [3]. The activity change, negative = cytotoxicity in assay [9] is -25%; in [12], -10.6%. Further, the Potency entry in assay [10], in assay [11] and in assay [4] was “inactive” each time.

Consider `CC(C)=CCC[C@](C)(OC1OC(COC2OCC(O)C(O)C2O)C(O)C(O)C1O)[C@H]1CC[C@]2(C)[C@@H]1[C@H](O)C[C@@H]1[C@@]3(C)CC[C@H](OC4OC(CO)C(O)C(O)C4OC4OC(CO)C(O)C(O)C4O)C(C)(C)[C@@H]3CC[C@]12C` (stereo partly drawn), for which the Potency result in assay [2] was “inactive”.
